The text below walks through data of PubChem BioAssay (NCATS).

The target in test [1] is Lysosomal acid glucosylceramidase (Homo sapiens) (UniProt P04062). In words: Glucocerebrosidase-p2 (AID 348; in the data active = potency below about 10 µM; note: potency is the fitted concentration of half-maximal effect). As to conditions: purified GBA, blue fluorogenic substrate, 40 min. The procedure, abridged: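 Compounds titrated from 0.6 nM upwards against 0.2 nM enzyme in pH 5.9 citric acid/KH2PO4, taurocholate, tween-20; blue fluorogenic substrate 80 uM, 40 min room temperature, stopped and read Ex 365/Em 440 for AC50.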

Test [2] can be described thus: AP1 Signaling Pathway (AID 357).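 Note: ME-180 reporter cells stimulated with EGF at its EC50 level; % is set by controls: 0 for no effect and ±100 for the full control effect.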 Particulars: ME-180 AP-1-bla reporter, EGF-induced, beta-lactamase ratio, 5 h; at 7.69 µM (top of the series) unless noted. The essentials:
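First, ME-180 AP-1-bla cells were cultured overnight at 37 °C in low-serum Opti-MEM. Next, titrated compounds with EC50 EGF were incubated 5 hours. Finally, CCF4 was added for 2.5 hours and the 460/530 nm ratio recorded.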

Test [3] concerns the target Cytochrome P450 1A2 (Homo sapiens) (UniProt P05177). In words: p450-cyp1a2 (AID 410; calls by dose curve; note: potency is the fitted concentration of half-maximal effect;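 for activity change, negative = inhibition: -100% = full effect of reference inhibitor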). As to conditions: recombinant CYP1A2, luciferin-ME demethylation, luminescence; series mostly up to 57 µM. The essentials:
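Luminescent readout of luciferin formed from Luciferin-ME by human CYP1A2; data normalized against complete inhibition by 57 uM furafylline. Enzyme 20nM, substrate 100uM at Km, 100mM KPO4 buffer, 60 min reaction at room temperature.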

A short description of test [4]: NFAT Signaling Pathway (AID 444).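 Note: carbachol stimulus at about its EC50 of 1 µM final; % is set by controls: 0 for no effect and ±100 for the full control effect.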 As to conditions: Jurkat NFAT-bla M1, carbachol, beta-lactamase ratio, 5 h; at 7.69 µM (top of the series) unless noted. The procedure, abridged: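 Read-out: CCF4 FRET ratio (460 nm/530 nm) after 1 h RT dye loading, used for %activity and AC50 from titration series. Cells: Jurkat NFAT-β-lactamase/M1 line, treated with compound plus 1 uM carbachol for 5 h, 37 °C.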

Test [5] can be described thus: Stat Signaling Pathway (AID 446).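 Note: ME-180 cervical cancer cells given 40 pM IL-6 alongside compound; SIE-controlled beta-lactamase reporter measured as 460/530 nm FRET emission ratio; % is set by controls: 0 for no effect and ±100 for the full control effect.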 As to conditions: ME-180 (cervical carcinoma) SIE beta-lactamase reporter, IL-6 stimulated, 5 h; at 7.69 µM (top of the series) unless noted. The essentials: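 IL-6/STAT signaling read in ME-180 cells via an SIE beta-lactamase reporter. Stimulus was 40 pM IL-6 (its AC50) for 5 hrs, so both activation and inhibition register.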
The target in test [6] is Glucocorticoid receptor (Homo sapiens) (UniProt P04150). In words: GR-EFC Redistribution (AID 451; calls by dose curve; note: potency is the fitted concentration of half-maximal effect). Particulars: CHO-K1 GR-EFC translocation, beta-gal luminescence, 2 h. The procedure, abridged:
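Translocation of GR-ED fusion to nuclear EA restores b-gal, read by luminescence after 1 h room-temperature detection. Engineered CHO-K1 biosensor cells, 1,000/well, exposed 2 h at 37 C to titrations up to 46 uM final.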

The target in test [7] is Mitogen-activated protein kinase 10 (Mus musculus) (UniProt Q61831). In words: JNK3 AlphaScreen Assay (AID 530).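 Note: kinase came from lysate of stimulated human HepG2 cells; signal reports phosphorylation of biotinylated GST-cJun 1-79 at Ser73 with 10 µM ATP; % is set by controls: 0 for no effect and ±100 for the full control effect.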 Particulars: JNK3 lysate, c-Jun phosphorylation; series mostly up to 57.1 µM. The essentials:
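Compound titrations were preincubated 15 minutes at room temperature with substrate, antibody and pre-activated JNK3-containing HepG2 lysate. Reactions were started with 10 uM ATP and stopped with EDTA-containing bead buffer for AlphaScreen detection.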
Background: In Alpha technology, singlet oxygen from a donor bead excites a nearby acceptor bead.

Test [8] has as its target 3',5'-cyclic-AMP phosphodiesterase 4B (Homo sapiens) (UniProt Q07343). In words: qHTS Assay for Inhibitors of PDE-IV (AID 607; active = well fitted activation curve with a large enough effect in the main read-out, with a control signal flat, not every such curve was filed as active; note: % of control where 0% means no effect). Particulars: HEK293 ACTOne CNG channel cells, membrane potential fluorescence; series mostly up to 22.9 µM. The essentials: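 Live HEK293 cells with a modified cyclic nucleotide-gated (CNG) channel report intracellular cAMP via membrane-potential dye fluorescence (ex 535/em 590 nm). Endogenous PDE-IV was targeted. Compounds were tested at up to 22.9 uM final; RO 20-1724 100 uM served as control.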

For test [9], the target named is Cytochrome P450 3A4 (Homo sapiens) (UniProt P08684). In words: qHTS Assay for Activators of Cytochrome P450 3A4 (AID 885; active = well fitted curve in the direction sought with a large enough effect; an effect the other way counts as inactive or inconclusive; note: nearly all actives have a fitted effect of over 65% in size). As to conditions: recombinant CYP3A4, Luciferin-PPXE luminescence, 60 min; series mostly up to 57.1 µM. The procedure, abridged: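 Quantitative HTS format: compounds preincubated with 20nM human CYP3A4 and Luciferin-PPXE substrate at KM, reaction started by NADPH regeneration, stopped after 60 min, luciferase luminescence read 20 min later.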
(In general: In qHTS, concentration-response curves come from the screen itself.)

Test [10] is described as follows: qHTS Assay for Lipid Storage Modulators (AID 1519; calls by dose curve). As to conditions: Drosophila S3 cells, BODIPY lipid droplet/cell ratio, laser cytometry, cells loaded with oleic acid; for activity change, negative = inhibition: at 57.5 µM (top of the series). The essentials: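 Cells seeded at 5,000 per well were treated with compounds over a concentration series and loaded with oleic acid (400 uM, as added). Lipid droplet fluorescence (488 nm excitation, 500-530 nm channel) was read by laser-scanning cytometry and normalized to 20 uM Triacsin C.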

Test [11] can be described thus: Primary qHTS for small molecule stabilizers of the endoplasmic reticulum resident proteome: Secreted ER Calcium Modulated Protein (SERCaMP) assay (AID 1508630; active = well fitted curve in the direction sought with a large enough effect; an effect the other way counts as inactive or inconclusive; note: % is set by controls: 0 for no effect and ±100 for the full control effect). As to conditions: SH-SY5Y GLuc-SERCaMP (Gaussia luciferase released on ER calcium loss) secretion, thapsigargin, luminescence; series mostly up to 38.4 µM. The procedure, abridged:
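GLuc-SERCaMP-expressing SH-SY5Y cells, pretreated 16 h with compound, are challenged with thapsigargin to empty ER calcium stores; after 4 h, coelenterazine is added directly to the medium and luminescence is imaged.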

Setting [12] is: measured here: cell count channel max response.
The mark [13] stands for this setting: measured here: lipid channel max response.

Structures are written as SMILES. Results filed as inconclusive are left out. Active and inactive are the calls of the source. Unless noted, calls come from the whole dose curve; as a rule, active = well fitted curve in either direction with a large enough effect (not every such curve was filed as active); inconclusive = small, poorly fitted or top-dose-only effect, or another doubt; inactive = flat fitted curve, though single readings scatter.

Chain of Glucocorticoid receptor (Homo sapiens) (P04150 whole entry, looked up, the tested form may be a part): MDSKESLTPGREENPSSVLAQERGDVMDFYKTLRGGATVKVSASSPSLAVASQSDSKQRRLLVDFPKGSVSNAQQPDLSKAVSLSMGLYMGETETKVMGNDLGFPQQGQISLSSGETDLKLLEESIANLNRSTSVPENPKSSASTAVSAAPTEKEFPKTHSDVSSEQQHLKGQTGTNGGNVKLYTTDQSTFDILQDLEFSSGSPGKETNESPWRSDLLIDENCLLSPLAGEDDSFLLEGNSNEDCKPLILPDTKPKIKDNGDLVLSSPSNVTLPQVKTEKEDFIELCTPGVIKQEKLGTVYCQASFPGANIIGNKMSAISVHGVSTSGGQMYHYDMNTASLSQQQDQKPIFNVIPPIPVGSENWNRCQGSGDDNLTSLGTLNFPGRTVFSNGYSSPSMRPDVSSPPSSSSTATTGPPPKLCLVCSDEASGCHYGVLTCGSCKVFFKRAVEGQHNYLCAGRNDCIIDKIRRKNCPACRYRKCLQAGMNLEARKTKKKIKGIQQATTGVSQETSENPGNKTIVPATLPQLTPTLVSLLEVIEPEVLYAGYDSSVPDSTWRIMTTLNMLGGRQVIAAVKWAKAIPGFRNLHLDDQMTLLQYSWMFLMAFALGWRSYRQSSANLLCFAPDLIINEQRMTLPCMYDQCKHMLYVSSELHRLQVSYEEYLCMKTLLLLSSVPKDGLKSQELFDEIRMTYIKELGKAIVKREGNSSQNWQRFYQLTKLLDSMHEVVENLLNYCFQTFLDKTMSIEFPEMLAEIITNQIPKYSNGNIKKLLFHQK
Chain of Lysosomal acid glucosylceramidase (Homo sapiens) (P04062 whole entry, looked up): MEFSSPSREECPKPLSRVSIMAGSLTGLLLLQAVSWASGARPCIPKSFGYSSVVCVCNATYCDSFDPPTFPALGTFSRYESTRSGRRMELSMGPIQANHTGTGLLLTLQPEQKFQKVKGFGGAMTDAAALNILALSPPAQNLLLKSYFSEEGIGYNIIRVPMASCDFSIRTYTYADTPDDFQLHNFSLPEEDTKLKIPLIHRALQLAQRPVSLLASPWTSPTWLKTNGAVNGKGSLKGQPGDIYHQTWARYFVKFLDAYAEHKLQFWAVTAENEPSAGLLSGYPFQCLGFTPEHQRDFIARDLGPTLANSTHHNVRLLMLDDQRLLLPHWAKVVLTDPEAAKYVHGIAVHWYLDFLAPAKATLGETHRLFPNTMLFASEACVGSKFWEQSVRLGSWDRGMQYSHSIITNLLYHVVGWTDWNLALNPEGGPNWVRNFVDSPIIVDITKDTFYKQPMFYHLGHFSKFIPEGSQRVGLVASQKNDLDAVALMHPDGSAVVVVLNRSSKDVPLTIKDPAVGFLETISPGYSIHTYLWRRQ
Chain of Cytochrome P450 3A4 (Homo sapiens) (P08684 whole entry, looked up): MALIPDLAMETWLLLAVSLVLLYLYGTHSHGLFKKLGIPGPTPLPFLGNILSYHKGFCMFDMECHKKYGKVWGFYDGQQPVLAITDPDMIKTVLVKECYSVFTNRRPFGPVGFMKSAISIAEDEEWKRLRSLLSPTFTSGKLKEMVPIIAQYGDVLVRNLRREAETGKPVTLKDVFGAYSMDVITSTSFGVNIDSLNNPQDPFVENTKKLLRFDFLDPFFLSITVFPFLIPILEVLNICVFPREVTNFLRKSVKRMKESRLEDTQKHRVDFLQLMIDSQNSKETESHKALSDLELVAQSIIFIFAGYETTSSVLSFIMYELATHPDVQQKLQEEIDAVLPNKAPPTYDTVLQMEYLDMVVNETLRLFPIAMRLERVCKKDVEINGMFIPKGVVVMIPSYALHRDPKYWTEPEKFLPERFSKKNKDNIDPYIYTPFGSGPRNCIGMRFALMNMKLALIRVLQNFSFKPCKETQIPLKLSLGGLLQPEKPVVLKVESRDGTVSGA
Chain of 3',5'-cyclic-AMP phosphodiesterase 4B (Homo sapiens) (Q07343 whole entry, looked up): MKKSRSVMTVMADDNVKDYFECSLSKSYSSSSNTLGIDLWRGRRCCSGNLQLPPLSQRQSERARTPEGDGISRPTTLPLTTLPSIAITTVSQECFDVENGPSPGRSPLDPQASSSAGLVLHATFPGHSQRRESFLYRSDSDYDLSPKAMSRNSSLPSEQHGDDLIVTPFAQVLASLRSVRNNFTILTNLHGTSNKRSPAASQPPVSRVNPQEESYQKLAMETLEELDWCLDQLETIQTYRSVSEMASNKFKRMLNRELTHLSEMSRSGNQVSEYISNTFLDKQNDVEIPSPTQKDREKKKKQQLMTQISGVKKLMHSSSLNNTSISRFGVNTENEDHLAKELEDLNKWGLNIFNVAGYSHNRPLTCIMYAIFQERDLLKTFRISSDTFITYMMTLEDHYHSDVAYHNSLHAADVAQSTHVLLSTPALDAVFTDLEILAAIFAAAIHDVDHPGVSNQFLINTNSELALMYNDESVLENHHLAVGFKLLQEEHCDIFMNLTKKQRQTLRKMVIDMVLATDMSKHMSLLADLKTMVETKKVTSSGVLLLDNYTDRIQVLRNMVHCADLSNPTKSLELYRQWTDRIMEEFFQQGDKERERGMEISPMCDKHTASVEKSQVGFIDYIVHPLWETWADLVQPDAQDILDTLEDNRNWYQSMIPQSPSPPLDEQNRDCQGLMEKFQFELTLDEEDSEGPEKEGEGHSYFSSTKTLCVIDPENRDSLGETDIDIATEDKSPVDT
Chain of Cytochrome P450 1A2 (Homo sapiens) (P05177 whole entry, looked up): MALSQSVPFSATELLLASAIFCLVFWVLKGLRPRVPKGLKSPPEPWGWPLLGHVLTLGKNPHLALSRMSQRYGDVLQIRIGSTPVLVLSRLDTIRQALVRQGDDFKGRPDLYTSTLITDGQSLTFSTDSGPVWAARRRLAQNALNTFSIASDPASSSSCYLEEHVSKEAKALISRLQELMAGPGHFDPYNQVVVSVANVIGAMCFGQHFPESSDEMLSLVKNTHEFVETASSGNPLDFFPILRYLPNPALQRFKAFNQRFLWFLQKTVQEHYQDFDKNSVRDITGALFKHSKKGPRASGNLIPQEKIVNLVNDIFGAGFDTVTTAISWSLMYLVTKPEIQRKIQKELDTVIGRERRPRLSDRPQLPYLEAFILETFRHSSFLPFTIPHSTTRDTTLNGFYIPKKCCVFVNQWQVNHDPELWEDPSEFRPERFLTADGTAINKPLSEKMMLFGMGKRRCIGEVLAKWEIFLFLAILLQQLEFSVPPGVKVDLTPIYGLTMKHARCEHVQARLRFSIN

With `O=C(Nc1cccc(F)c1)N1CC[C@@]2(CCCN(C(=O)c3cccc(F)c3)C2)C1`, the Potency in test [1] was > 11.4 µM (inactive); in test [3], 12.6 µM (active); in [6], > 46 µM (inactive). Further, the activity change, negative = inhibition is -6.61% (inactive) in [2], 16.9% (inactive) in test [4] and 6.49% (inactive) in test [10]. Moreover, the activity, negative = inhibition in test [5] is -1.65% (inactive). Moreover, the result in test [7] was inactive. In addition, the Potency result in [8], in test [9] and in test [11] was “inactive” throughout. Besides, the max response in [10] (setting [12]) came out at 12.4%; in [10] (setting [13]), 22.3%.
Consider `COc1ccc(NC(=O)N2CC[C@@]3(CCCN(C(=O)c4cnccn4)C3)C2)cc1`, for which the Potency is > 11.4 µM (inactive) in test [1] and > 46 µM (inactive) in [6]. For the same compound, the figures for the activity change, negative = inhibition in [2], in [4] and in [10] were -10.4% (inactive), -2.83% (inactive) and 4.73% (inactive), respectively. The Potency result in [3], in test [8], in test [9] and in test [11] was “inactive” each time. Further, the activity, negative = inhibition in test [5] was 6.32% (inactive). Also, in test [7], the compound was called inactive. Besides, the max response was 2.35% in test [10] (setting [12]) and 9.8% in test [10] (setting [13]).
Regarding `O=C(Nc1ccccc1)N1CC[C@@]2(CCCN(C(=O)c3cnccn3)C2)C1`, the Potency in test [1] was > 11.4 µM (inactive); in test [6], > 46 µM (inactive). The activity change, negative = inhibition was 6.39% (inactive) in [2], 7.42% (inactive) in test [4] and 1.67% (inactive) in test [10]. Besides, the Potency result in [3], in [8], in test [9] and in [11] was “inactive” in each case. Besides, in [5], the activity, negative = inhibition is -0.789% (inactive). The call in [7] was inactive. Moreover, the figures for the max response in test [10] (setting [12]) and in [10] (setting [13]) were 12.8% and 16%, respectively.
On to `CC(C)NC(=O)N1CCC2(CC1)CCN(C(=O)c1ccncc1)CC2`, for which the Potency in test [1] is > 11.4 µM (inactive); in [6], > 46 µM (inactive). The activity change, negative = inhibition in test [2] is -7.19% (inactive); in [4], 1.59% (inactive); in [10], -0.818% (inactive). The Potency entry in test [3], in test [8], in [9] and in [11] was “inactive” in each case. Besides, the activity, negative = inhibition in test [5] was -8.96% (inactive). Further, the outcome in [7] was inactive. Moreover, the figures for the max response in test [10] (setting [12]) and in test [10] (setting [13]) were 9.1% and 9.91%, respectively.
With `COc1ccc(NC(=O)N2CCCC3(CCN(S(C)(=O)=O)CC3)C2)cc1`, the Potency was > 11.4 µM (inactive) in test [1] and > 46 µM (inactive) in [6]. Also, the results for the activity change, negative = inhibition in [2], in test [4] and in test [10] were -11.2% (inactive), 21.9% (inactive) and 3.48% (inactive), respectively. The Potency result in [3], in test [8], in [9] and in test [11] was “inactive” each time. The activity, negative = inhibition in test [5] was 17.2% (inactive). For the same compound, in test [7], the compound was called inactive. Further, the figures for the max response in test [10] (setting [12]) and in [10] (setting [13]) were -9.3% and -4.34%, respectively.
`COC(=O)N1CCC[C@@]2(CCN(C(=O)Nc3cccc(F)c3)C2)C1`: the Potency in test [1] is > 11.4 µM (inactive); in test [3] it was 15.8 µM (active); in [6], > 46 µM (inactive). Moreover, the activity change, negative = inhibition in test [2] was -17.4% (inactive); in test [4], -2.35% (inactive); in test [10] it was 5.97% (inactive). For the same compound, the activity, negative = inhibition in test [5] is 1.62% (inactive). The result in test [7] was inactive. Further, the Potency entry in [8], in test [9] and in [11] was “inactive” each time. The values for the max response in test [10] (setting [12]) and in test [10] (setting [13]) were 20.5% and 28.7%, respectively.
